# Test results taken from PubChem BioAssay (Tox21).
# Results filed as inconclusive are left out. The source made the active and inactive calls. Calls come from the whole dose curve; as a rule, active = well fitted curve in the direction sought with a large enough effect in the repeat runs; inconclusive = weak or mixed curves; inactive = no such curve, though single readings can be large; an effect the other way counts as inactive or inconclusive.
# Tests used:
# [1] = target: Cytochrome P450 2C19 (Homo sapiens) (UniProt P33261); test: Cytochrome P450 Family 2 Subfamily C Member 19 (CYP2C19) small molecule antagonists: luciferase reporter qHTS assay (AID 1671197); note: nearly all actives have a fitted effect of over 65% in size
# Outline: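 Light output is proportional to CYP2C19 activity: proluciferin substrate is converted to luciferin, then detected by a luciferin detection reagent that also stops the 1 h, 37C NADPH-driven reaction. Ketoconazole serves as positive control.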
# [2] = target: Cytochrome P450 2C9 (Homo sapiens) (UniProt P11712); test: Cytochrome P450 Family 2 Subfamily C Member 9 (CYP2C9) small molecule antagonists: luciferase reporter qHTS assay (AID 1671198); note: nearly all actives have a fitted effect of over 50% in size
# Outline: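 P450-Glo proluciferin substrate with CYP2C9 enzyme; 10 min RT preincubation, then NADPH regeneration 1 h at 37C; luciferin detection reagent 20 min RT, luminescence in relative luminescence units.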
# [3] = target: Cytochrome P450 1A2 (Homo sapiens) (UniProt P05177); test: Cytochrome P450 Family 1 Subfamily A Member 2 (CYP1A2) small molecule antagonists: luciferase reporter qHTS assay (AID 1671199); note: nearly all actives have a fitted effect of over 50% in size
# Outline: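 Luminescence readout (relative luminescence units) after luciferin detection reagent, 20 min RT. Preceded by 1 h room-temperature CYP1A2 reaction with NADPH regeneration solution following 10 min compound preincubation with enzyme and proluciferin substrate. Furafylline positive control.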
# [4] = target: Voltage-gated inwardly rectifying potassium channel KCNH2 (Homo sapiens) (UniProt Q12809); test: Human Ether-a-go-go-Related Gene (hERG) channel small molecule antagonists: fluorescence cell-based qHTS assay (AID 1671200); note: nearly all actives have a fitted effect of over 50% in size
# Outline: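 Measured: Tl+ flux via fluorescence (480/540 nm) in hERG-expressing U2OS cells after 1 h dye loading at room temperature.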
# [5] = target: Cytochrome P450 3A4 (Homo sapiens) (UniProt P08684); test: Cytochrome P450 Family 3 Subfamily A Member 4 (CYP3A4) small molecule antagonists: luciferase reporter qHTS assay (AID 1671201); note: nearly all actives have a fitted effect of over 50% in size
# Outline: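 Setup: enzyme-substrate mix, compound pin transfer, 10 min RT. Reaction: NADPH regeneration solution, 1 h RT. Readout: detection reagent stops turnover, luminescence measured after 20 min, expressed in relative luminescence units.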
# Potency is the fitted concentration of half-maximal effect.
# Chain of Cytochrome P450 3A4 (Homo sapiens) (P08684 whole entry, looked up): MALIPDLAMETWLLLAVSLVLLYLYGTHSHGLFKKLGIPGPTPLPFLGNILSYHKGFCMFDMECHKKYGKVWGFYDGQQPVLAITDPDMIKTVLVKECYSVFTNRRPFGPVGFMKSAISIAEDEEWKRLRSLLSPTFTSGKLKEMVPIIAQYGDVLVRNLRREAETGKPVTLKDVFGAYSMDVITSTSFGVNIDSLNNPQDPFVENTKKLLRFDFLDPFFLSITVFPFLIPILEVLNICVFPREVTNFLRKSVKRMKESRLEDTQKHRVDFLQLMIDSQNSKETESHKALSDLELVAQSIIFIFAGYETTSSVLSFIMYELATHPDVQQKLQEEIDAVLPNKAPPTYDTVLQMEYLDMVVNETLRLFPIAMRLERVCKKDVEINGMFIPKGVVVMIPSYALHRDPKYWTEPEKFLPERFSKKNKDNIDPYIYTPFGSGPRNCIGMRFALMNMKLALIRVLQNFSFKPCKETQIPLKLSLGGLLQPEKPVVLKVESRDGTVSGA
# Chain of Cytochrome P450 2C19 (Homo sapiens) (P33261 whole entry, looked up): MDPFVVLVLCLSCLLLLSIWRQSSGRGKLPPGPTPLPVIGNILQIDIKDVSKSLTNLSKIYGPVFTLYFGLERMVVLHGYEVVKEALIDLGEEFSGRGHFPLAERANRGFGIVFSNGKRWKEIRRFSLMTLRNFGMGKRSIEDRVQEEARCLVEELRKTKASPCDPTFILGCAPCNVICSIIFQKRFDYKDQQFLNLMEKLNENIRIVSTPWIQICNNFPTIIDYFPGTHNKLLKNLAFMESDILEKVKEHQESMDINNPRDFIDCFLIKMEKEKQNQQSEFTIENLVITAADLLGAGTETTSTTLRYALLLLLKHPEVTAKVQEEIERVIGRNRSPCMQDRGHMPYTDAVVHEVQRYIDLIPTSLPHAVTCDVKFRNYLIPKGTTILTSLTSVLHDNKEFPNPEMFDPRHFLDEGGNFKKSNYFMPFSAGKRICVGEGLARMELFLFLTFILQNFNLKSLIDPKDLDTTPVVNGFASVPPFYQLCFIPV
# Chain of Cytochrome P450 1A2 (Homo sapiens) (P05177 whole entry, looked up): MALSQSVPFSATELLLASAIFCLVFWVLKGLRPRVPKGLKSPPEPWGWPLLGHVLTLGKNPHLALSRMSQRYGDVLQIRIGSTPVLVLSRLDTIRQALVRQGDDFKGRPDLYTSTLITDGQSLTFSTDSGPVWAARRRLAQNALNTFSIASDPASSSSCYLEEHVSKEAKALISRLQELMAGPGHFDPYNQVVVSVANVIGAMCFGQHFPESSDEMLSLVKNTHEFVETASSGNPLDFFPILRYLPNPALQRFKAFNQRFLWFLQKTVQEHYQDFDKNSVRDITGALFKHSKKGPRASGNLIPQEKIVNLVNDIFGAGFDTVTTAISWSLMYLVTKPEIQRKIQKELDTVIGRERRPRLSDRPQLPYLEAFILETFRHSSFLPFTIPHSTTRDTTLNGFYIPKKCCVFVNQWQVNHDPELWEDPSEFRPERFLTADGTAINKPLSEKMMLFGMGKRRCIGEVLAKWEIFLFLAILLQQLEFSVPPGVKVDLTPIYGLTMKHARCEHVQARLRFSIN
# Chain of Voltage-gated inwardly rectifying potassium channel KCNH2 (Homo sapiens) (Q12809 whole entry, looked up): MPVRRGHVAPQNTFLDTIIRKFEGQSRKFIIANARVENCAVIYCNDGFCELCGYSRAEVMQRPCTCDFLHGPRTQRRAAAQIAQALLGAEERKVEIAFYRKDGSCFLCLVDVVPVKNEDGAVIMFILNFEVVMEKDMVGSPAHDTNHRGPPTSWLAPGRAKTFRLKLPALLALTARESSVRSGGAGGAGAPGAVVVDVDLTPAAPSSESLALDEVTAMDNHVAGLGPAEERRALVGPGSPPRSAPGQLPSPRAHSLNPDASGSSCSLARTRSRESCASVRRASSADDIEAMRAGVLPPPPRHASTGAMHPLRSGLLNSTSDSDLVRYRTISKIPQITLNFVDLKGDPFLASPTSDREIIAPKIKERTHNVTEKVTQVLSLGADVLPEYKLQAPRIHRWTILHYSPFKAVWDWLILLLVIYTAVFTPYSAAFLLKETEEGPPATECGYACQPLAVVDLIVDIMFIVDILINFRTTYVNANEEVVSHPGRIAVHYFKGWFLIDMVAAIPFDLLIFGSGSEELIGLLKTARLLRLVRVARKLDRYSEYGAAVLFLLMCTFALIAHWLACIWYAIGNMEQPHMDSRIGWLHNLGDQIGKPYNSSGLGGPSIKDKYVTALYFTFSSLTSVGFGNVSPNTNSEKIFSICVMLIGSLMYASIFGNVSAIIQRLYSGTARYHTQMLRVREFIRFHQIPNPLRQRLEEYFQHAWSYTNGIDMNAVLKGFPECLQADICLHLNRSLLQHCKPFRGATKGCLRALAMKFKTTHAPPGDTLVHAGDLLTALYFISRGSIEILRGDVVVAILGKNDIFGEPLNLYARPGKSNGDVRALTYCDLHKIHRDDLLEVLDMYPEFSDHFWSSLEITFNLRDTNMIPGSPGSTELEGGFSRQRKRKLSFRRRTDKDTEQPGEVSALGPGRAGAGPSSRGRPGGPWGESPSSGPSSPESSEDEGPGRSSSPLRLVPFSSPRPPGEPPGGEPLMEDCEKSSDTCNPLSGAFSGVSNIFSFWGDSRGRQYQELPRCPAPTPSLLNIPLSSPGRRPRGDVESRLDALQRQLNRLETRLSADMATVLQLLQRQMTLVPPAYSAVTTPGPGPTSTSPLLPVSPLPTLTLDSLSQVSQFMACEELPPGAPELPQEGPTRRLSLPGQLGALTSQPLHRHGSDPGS
# Chain of Cytochrome P450 2C9 (Homo sapiens) (P11712 whole entry, looked up): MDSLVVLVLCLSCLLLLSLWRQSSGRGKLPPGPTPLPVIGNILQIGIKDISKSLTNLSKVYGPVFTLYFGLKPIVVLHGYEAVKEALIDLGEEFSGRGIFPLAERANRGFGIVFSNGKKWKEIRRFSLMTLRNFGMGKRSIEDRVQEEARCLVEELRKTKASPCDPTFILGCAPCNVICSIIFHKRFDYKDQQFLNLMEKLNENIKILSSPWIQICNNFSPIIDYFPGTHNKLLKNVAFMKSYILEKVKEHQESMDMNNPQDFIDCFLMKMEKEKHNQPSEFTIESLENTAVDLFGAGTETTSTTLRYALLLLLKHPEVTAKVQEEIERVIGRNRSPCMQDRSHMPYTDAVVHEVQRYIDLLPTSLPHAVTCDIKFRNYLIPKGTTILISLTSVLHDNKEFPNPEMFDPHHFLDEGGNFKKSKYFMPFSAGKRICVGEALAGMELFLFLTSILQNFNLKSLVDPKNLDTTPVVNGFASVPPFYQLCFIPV
SMILES,Potency [1],Potency [2],Potency [3],Potency [4],Potency [5]
CCCCCCCCCCCCCCCCCC[N+](C)(C)Cc1ccccc1,56.9 µM (active),40.3 µM (active),80.4 µM (active),2.78 µM (active),40.3 µM (active)
CCC(C)Nc1ccc(NC(C)CC)cc1 (configuration not stated),1.82 µM (active),5.12 µM (active),40.7 µM (active),7.91 µM (active),8.12 µM (active)
Cc1ccc(O)c2ncccc12,inactive,inactive,15.5 µM (active),,inactive
COc1c(C)c2c(c(O)c1C/C=C(\C)CCC(=O)O)C(=O)OC2,inactive,inactive,inactive,inactive,inactive
CCC1OCC(COc2ccc(Oc3ccccc3)cc2)O1 (configuration not stated),17.8 µM (active),28.3 µM (active),25.2 µM (active),,inactive
O=[N+]([O-])c1ccccc1Nc1ccccc1,19.9 µM (active),39.7 µM (active),5 µM (active),54.6 µM (active),inactive
OCCCCCCCCCCCCBr,inactive,inactive,40.5 µM (active),inactive,inactive
Nc1ccc2cc(S(=O)(=O)O)cc(O)c2c1N=Nc1ccccc1C(F)(F)F,79.6 µM (active),63.3 µM (active),39.9 µM (active),inactive,inactive
CCCN(CCC)c1c([N+](=O)[O-])cc(C(F)(F)F)c(N)c1[N+](=O)[O-],2 µM (active),20 µM (active),2 µM (active),,12.6 µM (active)
CNc1ccc(O)cc1,15.9 µM (active),22.4 µM (active),63.2 µM (active),inactive,25.1 µM (active)
